Among the test systems are NCI-H23 lung; NCI-H226 lung; NCI-H322M lung; HOP-62 NSCLC; NCI-H460 lung; HOP-92 NSCLC; NCI-H522 lung; A549/ATCC NSCLC; 786-0 renal; COLO 205 colon; DU-145 prostate; K-562 leukemia; MALME-3M melanoma; MDA-MB-231 breast; SF-268 CNS; SF-295 CNS; SF-539 CNS; UACC-257 melanoma; M14 melanoma; RXF 393 renal.
What all share (assay): NCI-60 one-dose screen, 48 h (100 = growth as untreated, 0 = no growth, -100 = all killed)
What all share (details): 10 µM unless noted

The panel holds about 83,000 compounds, 20% with a hit somewhere; the sample as a whole holds those more often.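 Interpretation: 100, growth as untreated; towards 0, rising growth inhibition; 0, no net growth; 0 to -100, cell death. Compounds scoring below 10 were considered active.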 A number with no mark means an inactive call. Activity calls are given as the source filed them.

On to `O=Cc1cn(Cc2ccc(Cl)cc2)c2ccccc12`, for which the growth in the experiment on NCI-H23 lung is 84.9%; with NCI-H226 lung it was -26.9% (active); with NCI-H322M lung, 82.5%; in the experiment on HOP-62 NSCLC, 76.9%; in the experiment on NCI-H460 lung, 5.05% (active); in the experiment on HOP-92 NSCLC it was 76.4%. Further, the growth with NCI-H522 lung is 93.4%; in the experiment on A549/ATCC NSCLC, 64.8%; in the experiment on 786-0 renal, 94.1%; in the experiment on COLO 205 colon, 22%; in the experiment on DU-145 prostate, 95.5%; with K-562 leukemia, 40.5%. In addition, the growth was 96.5% with MALME-3M melanoma; 96.1% with MDA-MB-231 breast; 89.6% in the experiment on SF-268 CNS; 46% in the experiment with SF-295 CNS; 87.4% with SF-539 CNS; 21.8% in the experiment with UACC-257 melanoma. Besides, the growth with M14 melanoma was 83.8%.

As to `Clc1ccc(COC(Cn2ccnc2)c2ccc(Cl)cc2Cl)cc1` (configuration not stated), the growth in the experiment on NCI-H23 lung was 54.2%; in the experiment on NCI-H226 lung, 70.2%; with NCI-H322M lung, 84.9%; in the experiment on HOP-62 NSCLC it was 75.1%; with NCI-H460 lung, 33.2%; in the experiment on HOP-92 NSCLC it was 26%. Moreover, the growth is 36.4% in the experiment on NCI-H522 lung; 51.7% in the experiment on A549/ATCC NSCLC; 68.5% in the experiment with 786-0 renal; 68.8% in the experiment on COLO 205 colon; 71.6% in the experiment on DU-145 prostate; -4.49% (active) in the experiment on K-562 leukemia. For the same compound, the growth in the experiment with MALME-3M melanoma is 42.9%; with MDA-MB-231 breast, 57.6%; in the experiment on SF-268 CNS, 52.1%; in the experiment on SF-295 CNS, 17.9%; with SF-539 CNS it was 87.7%; with UACC-257 melanoma, 61.9%. In addition, in the experiment on M14 melanoma, the growth was 58.9%.

Turning to `CCC1(C(C)C)C(=O)NC(=S)NC1=O`, the growth in the experiment with NCI-H23 lung was 117%; in the experiment with NCI-H226 lung it was 90.5%; in the experiment with NCI-H322M lung it was 106%; with HOP-62 NSCLC, 102%; with NCI-H460 lung, 102%; in the experiment with HOP-92 NSCLC, 91.5%. Besides, the growth was 105% in the experiment on NCI-H522 lung; 95.7% in the experiment on A549/ATCC NSCLC; 108% in the experiment with 786-0 renal; 123% in the experiment with COLO 205 colon; 115% in the experiment with DU-145 prostate; 107% in the experiment on K-562 leukemia. In addition, the growth is 111% in the experiment with MALME-3M melanoma; 114% in the experiment with MDA-MB-231 breast; 94.8% with RXF 393 renal; 96.1% in the experiment with SF-268 CNS; 94.3% in the experiment with SF-539 CNS; 92.2% in the experiment on UACC-257 melanoma. Besides, the growth with M14 melanoma is 106%.

On to `CC(=O)[O][Hg][c]1c(N)c(C)cc(C)c1F`, for which the growth is 48.6% with NCI-H23 lung; 90.2% in the experiment on NCI-H226 lung; 85.1% with NCI-H322M lung; 59.5% in the experiment with HOP-62 NSCLC; 43.8% with NCI-H460 lung; 12.1% with HOP-92 NSCLC. Further, the growth in the experiment on NCI-H522 lung is -42.2% (active); with A549/ATCC NSCLC it was 84.7%; with 786-0 renal, -31.7% (active); in the experiment on COLO 205 colon, -16.6% (active); with DU-145 prostate, 36.3%; in the experiment on K-562 leukemia it was 5.95% (active). In addition, the growth is -72.4% (active) in the experiment on MALME-3M melanoma; 7.24% (active) with MDA-MB-231 breast; -15.5% (active) with SF-268 CNS; 73% with SF-295 CNS; 28.3% in the experiment with SF-539 CNS; 31% in the experiment with UACC-257 melanoma. Moreover, in the experiment with M14 melanoma, the growth is 5.84% (active).

As for `O=C1CCC2(O)[C@@H]3Cc4ccc(O)c5c4[C@]2(CCN3Cc2ccoc2)C1O5` (some centres not stated), the growth in the experiment on NCI-H23 lung is 96.7%; in the experiment with NCI-H226 lung, 89.4%; with NCI-H322M lung it was 110%; in the experiment with HOP-62 NSCLC, 106%; in the experiment on NCI-H460 lung, 103%; in the experiment with HOP-92 NSCLC, 100%. For the same compound, the growth is 95.4% in the experiment with NCI-H522 lung; 102% in the experiment on A549/ATCC NSCLC; 103% in the experiment on 786-0 renal; 105% in the experiment with COLO 205 colon; 106% in the experiment on DU-145 prostate; 93.9% in the experiment on K-562 leukemia. The growth in the experiment on MALME-3M melanoma was 96.7%; with MDA-MB-231 breast it was 106%; in the experiment with RXF 393 renal it was 116%; with SF-268 CNS, 108%; in the experiment on SF-539 CNS, 97.8%; in the experiment with UACC-257 melanoma, 103%. Moreover, the growth with M14 melanoma was 100%.

`CCCCCCCC(=O)OCC(=O)[C@]1(O)Cc2c(O)c3c(c(O)c2[C@@H](OC2CC(N)C(O)C(C)O2)C1)C(=O)c1c(OC)cccc1C3=O` (some centres not stated): the growth is -76.2% (active) with NCI-H23 lung; -65.9% (active) in the experiment on NCI-H226 lung; -72.8% (active) with NCI-H322M lung; -63.1% (active) with HOP-62 NSCLC; -92.9% (active) in the experiment with NCI-H460 lung; -73.5% (active) in the experiment on HOP-92 NSCLC. Besides, the growth was -63.2% (active) in the experiment with NCI-H522 lung; -97.6% (active) with A549/ATCC NSCLC; -82.9% (active) in the experiment with 786-0 renal; -85.7% (active) in the experiment on COLO 205 colon; -100% (active) with DU-145 prostate; -86.7% (active) in the experiment with K-562 leukemia. Further, the growth with MALME-3M melanoma was -70.7% (active); in the experiment with MDA-MB-231 breast it was -72.4% (active); in the experiment with SF-268 CNS it was -82.1% (active); with SF-295 CNS, -68.1% (active); with SF-539 CNS, -79.9% (active); in the experiment with UACC-257 melanoma, -98.2% (active). Besides, in the experiment with M14 melanoma, the growth is -69.8% (active).

In the case of `O=C(O)c1ccc([S-])cc1.[Au+].c1ccc(CN2[CH-]N(Cc3ccccc3)C(c3ccccc3)=C2c2ccccc2)cc1`, the growth in the experiment on NCI-H23 lung was -64.8% (active); in the experiment with NCI-H226 lung it was 3.42% (active); with NCI-H322M lung, 7.67% (active); in the experiment on HOP-62 NSCLC it was -28% (active); in the experiment on NCI-H460 lung, -29% (active); with HOP-92 NSCLC, -45% (active). Moreover, the growth in the experiment with NCI-H522 lung was -44.9% (active); with A549/ATCC NSCLC, 3.5% (active); in the experiment on 786-0 renal it was -70.3% (active); with COLO 205 colon it was -66.5% (active); with DU-145 prostate, -47.2% (active); with K-562 leukemia, -16.9% (active). For the same compound, the growth in the experiment with MALME-3M melanoma was -68.6% (active); in the experiment with MDA-MB-231 breast, -62.5% (active); in the experiment with RXF 393 renal, -88.9% (active); in the experiment on SF-268 CNS it was -42.7% (active); in the experiment with SF-539 CNS it was -1.4% (active); in the experiment on UACC-257 melanoma, -19.1% (active). The growth in the experiment on M14 melanoma is -48.1% (active).

Consider `ClCCN(CCCl)Cc1ccc(Nc2ccnc3cc(Cl)ccc23)cc1`, for which the growth was 36.6% in the experiment with NCI-H23 lung; 70.2% with NCI-H226 lung; 79% with NCI-H322M lung; 31.3% with HOP-62 NSCLC; 2.98% (active) in the experiment with NCI-H460 lung; -4.98% (active) with HOP-92 NSCLC. Besides, the growth was -34.7% (active) in the experiment with NCI-H522 lung; 39.2% with A549/ATCC NSCLC; 8.84% (active) in the experiment on 786-0 renal; 50.6% in the experiment on COLO 205 colon; 18.6% with DU-145 prostate; 35.6% in the experiment on K-562 leukemia. Also, the growth is 57.4% in the experiment on MALME-3M melanoma; 56.3% in the experiment with MDA-MB-231 breast; -59.1% (active) with RXF 393 renal; 25.3% in the experiment on SF-268 CNS; -20.2% (active) in the experiment on SF-539 CNS; 56.2% in the experiment on UACC-257 melanoma. Also, the growth with M14 melanoma is 49.7%.

For the origin of these results see PubChem BioAssay (NCI).
